Sampled rows, rich in hits. Any-hit rate of the full collection: about 7.8%.
HCMV inh – inhibitors of human cytomegalovirus | HFF cells, HCMV-luciferase reporter, 72 h; hits give low values | activity change, negative = inhibition, % at 57.5 µM | 4.5% of 410,000 active | AID 1259415; in the data active = activity change below about -60%; inconclusive = no clear call, values can overlap the other calls; inactive = above about -39%
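Screen run at 2 compound doses on HFFs infected with reporter HCMV, MOI 1 PFU/cell. Luciferase activity from cell lysates at 72 h post infection gave inhibition relative to buffer-only and Salinomycin wells.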
HCV inh – blocks hepatitis C virus; Huh7.5.1 HCVcc-Cre infection, luciferase reporter, 44 h; Potency, µM (highest dose often 41.8 µM), inactives show top-dose activity change, negative = inhibition, actives largely listed as inhibitors; AID 651820; 3.4% of 340,000 active; active = well fitted inhibition curve with a large enough effect; inconclusive = small, poorly fitted or top-dose-only effect, or another doubt; inactive = no such curve, though single readings can be large or run the other way; note: potency is the fitted concentration of half-maximal effect
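Whole-lifecycle infectious HCVcc-Cre system; cells 1,000/well, compound then virus (~0.5 moi) added 4 h after plating, 44 h culture. Luciferase read 15 sec following 15 min substrate incubation, room temp.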
MARV entry inh – inhibitors of Marburg virus binding or cell entry. Potency, µM (titrated, usually from 37.8 µM), without a hit: at the highest dose activity change, negative = inhibition, most hits filed as inhibitors. 1.8% of 300,000 active. Marburg virus pseudotyped entry inhibition, cell reporter; calls by dose curve; tested in HEK293 cells; note: potency is the fitted concentration of half-maximal effect
Vaccinia Venus – vaccinia inhibition (Venus reporter); Potency, µM (highest dose often 36.5 µM), for the others: at the top dose activity change, negative = inhibition, actives largely listed as inhibitors; Vaccinia virus Venus reporter expression, fluorescence; 0.46% of 330,000 active; calls by dose curve; tested in A549 cells; note: potency is the fitted concentration of half-maximal effect; nearly all actives have a fitted effect of over 30% in size
Vaccinia mCherry – vaccinia inhibition (mCherry reporter). Vaccinia virus mCherry reporter infection, fluorescence. 0.63% of 310,000 active. Potency, µM (top dose mostly 36.5 µM), without a hit: top-dose activity change, negative = inhibition, actives largely listed as inhibitors; calls by dose curve; tested in A549 cells; note: potency is the fitted concentration of half-maximal effect; nearly all actives have a fitted effect of over 35% in size
Lassa entry inh – blocks Lassa virus binding to or entry into cells. Lassa virus pseudotype entry inhibition, cell reporter. 1.2% of 300,000 active. AID 540256. Potency, µM (doses to about 37.9 µM), without a hit: at the highest dose activity change, negative = inhibition, most hits filed as inhibitors; calls by dose curve; tested in HEK293 cells; note: potency is the fitted concentration of half-maximal effect; nearly all actives have a fitted effect of over 50% in size
The depositor's hits bear a star; i = inactive; ? = inconclusive; . = no result shown; ! = not confirmed by another sample; [ ] = dose if it differs, or a comment. % is set by controls: 0 for no effect and ±100 for the full control effect.

SMILES	HCMV inh	HCV inh	MARV entry inh	Vaccinia Venus	Vaccinia mCherry	Lassa entry inh
CCCCC(=O)NC1(C(F)(F)F)C(=O)Nc2c1c(=O)[nH]c(=O)n2-c1ccc(F)cc1 (stereo not given)	17	.	.	0%	-6%	9%[46.1 µM]
COc1cc(/C=N/N=C(N)N)ccc1OCc1ccc(Cl)cc1	-102*	13µM*	18µM*	.	.	?
O=C(O)c1ccc(N/N=C/c2ccc(C(F)(F)F)cc2)cc1	-31	31%	1.6µM*	-13%	-9%	1.3µM*
CCOC(=O)c1cc2c(=O)n3ccccc3nc2n(CCCOC)c1=NC(=O)c1c(-c2c(F)cccc2Cl)noc1C	43	.	?	-10%	-7%	-1%[46.1 µM]
CC(C)Cn1nc(NC(=O)c2cccc(Cl)c2)c2cc3ccccc3nc21	28	.	?	-14%	-11%	7%[46.1 µM]
CC(/C=C/C=C/c1ccccc1)=N\NC(=O)c1cccnc1	-29	7%	6%[14.2 µM]	-6%	-10%	5%
CC1(C)CC(=O)C2=C(C1)NC(Nc1nc3ccccc3o1)=NC2c1ccccc1Cl (stereo not given)	.	.	.	-10%	17%	.
Cc1cccc(N2CCN(C(=O)c3ccc(S(=O)(=O)N(C)c4ccccc4)cc3)CC2)c1C	?	?	?	?	?	4.5µM*
COc1ccc(-c2nc3c(c(=O)[nH]c(=O)n3Cc3ccccc3)n2Cc2ccccc2)cc1	?	13µM*	?	.	.	?
CN(CCc1ccccc1)C(=O)c1ccc(NC(=O)Cc2ccc(NC(=O)C3CCCN(C(=O)CCc4ccccc4)C3)cc2)cc1 (stereo not given)	-71*	0.56µM*	.	?	?	.
O=C(CCCN1C(=O)/C(=C\c2cccc(Br)c2)SC1=S)Nc1cccnc1	-99*	?	4.5µM*	?	?	?
CC1CCN(c2ncnc3c2c(-c2ccccc2)cn3-c2ccc(Br)cc2)CC1	?	.	.	-3%	-15%	27%[46.1 µM]
Cc1nc2cc(-c3ccccc3)nn2c(C)c1CCC(=O)N1CCN(c2ccc(F)cc2)CC1	?	.	-7%[46.1 µM]	-2%	-17%	13%[46.1 µM]
CCN(CC)c1ccc(NC(=O)c2cccc(OC)c2)c(C)c1	0	?	?	?	-9%	?
Cc1c(/C=N/NC(=O)c2sc3ccccc3c2Cl)cnn1C	0	-5%	-32%	-20%	-25%	-22%
OC(CCCN1CCCCC1)(c1ccccc1)c1ccc(C(F)(F)F)cc1 (stereo not given)	2	11µM*	?	-17%	?	-22%[46.1 µM]
C(=C\c1ccccc1)/CN1CCN(c2ncnc3c2oc2ccccc23)CC1	-73*	?	?	.	.	-16%
Cc1ccc(C(=O)NCc2ccc(N3CCN(C(=O)OC(C)(C)C)CC3)cc2)cc1	-34	-3%	2%	-7%	i	5%
c1ccc(-c2nnc(SCc3nc4ccccc4[nH]3)n2Cc2ccco2)cc1	-68*	-8%	-12%	.	.	8%
O=C(c1cccn1-c1nnc(N2CCCC2)s1)N1CCN(c2ccc(F)cc2)CC1	0	.	.	0%	-12%	14%[46.1 µM]
COC(=O)c1ccc(NC(=O)Nc2ccc(F)cc2F)cc1	14	11µM*	?	-8%	-10%	16%[46.1 µM]
Cc1ccc(CNC(=O)c2cc3c(C)nc4ccccc4c3o2)cc1	-70*	?	.	-21%	-17%	.
Cc1cc(C)cc(N(CC(=O)NCc2ccc3c(c2)OCO3)C(=O)CCC(=O)Nc2ccccn2)c1	2	-9%	?	-10%	.	10µM*
CN(c1ccc(OCC(=O)Nc2ccc(S(N)(=O)=O)cc2)cc1)S(=O)(=O)c1ccc(F)cc1	?	?	?	-29%	-11%	3%
Oc1ccc(/C=N/Nc2ccc(C(F)(F)F)cn2)cc1	18	?	?	0%	-26%	15%[46.1 µM]
SMILES	HCMV inh	HCV inh	MARV entry inh	Vaccinia Venus	Vaccinia mCherry	Lassa entry inh
CC1c2ccccc2SC(CCCN(C)C)c2ccccc21 (stereo not given)	-61*	?	5.2µM*	-14%	-28%	?
O=C(Cn1c(=O)oc2ccccc21)NCc1cccc(Cl)c1	20	.	18%[46.1 µM]	-2%	-17%	.
CCN(CC)C(=O)CSC1=C(C#N)[C@H](c2ccco2)C(C(=O)OCCOC)=C(C)N1	.	.	9%	.	.	.
COC(=O)c1ccc(Cn2c(=O)cc(C(F)(F)F)c3c(C)nn(C)c32)cc1	11	.	.	2%	-9%	17%[46.1 µM]
Oc1cccc(Nc2cc3[nH]c(-c4ccccc4)cc3cn2)c1	-87*	.	.	.	.	.
COc1ccccc1NC(=O)CSc1nnc(COc2ccc(Cl)cc2)n1Cc1ccco1	28	11µM*	-16%	.	.	-9%
O=C(CSc1ncc(-c2ccc(F)cc2)n1Cc1ccco1)Nc1ccc2c(c1)OCO2	12	?	?	?	-19%	?
O=C1CCCN2N=C(SCC(=O)Nc3cccc(Cl)c3)SC2=N1	-81*	?	-27%[46.1 µM]	-1%	-19%	-23%[46.1 µM]
CCC1C(=O)NCCN1Cc1ccc2c(c1)CN(Cc1ccc(OC)cc1OC)CCO2 (stereo not given)	.	.	.	1%	-10%	.
COc1ccc(N(CC(=O)N/N=C/c2ccc(-c3ccc([N+](=O)[O-])cc3)o2)S(=O)(=O)c2ccc(C)cc2)cc1Cl	-33	3%	4%	0%	8%	-1%
Cc1ccc(S(=O)(=O)NCC(Nc2cccc(Cl)c2)c2ccccc2)cc1 (stereo not given)	-103*	.	?	?	?	?
CNC(=O)c1cncc(C=Cc2c(C)cccc2C)c1	.	.	.	.	.	17%
Cc1ccc(/C=N/NC(=O)Cc2cccs2)o1	-74*	15%	12%	-9%	-10%	9%
Cc1cc(C(=O)c2ccccc2)c(NC(=O)CCl)s1	53	?	1µM*	-16%	-2%	-16%

Compound activity: PubChem, National Center for Advancing Translational Sciences (NCATS)
